target: Alpha-bungarotoxin (Bungarus multicinctus) (UniProt P60615); assay: compounds binding labelled alpha-BTX control protein – biochemical, small-molecule microarray, Alexa647 label, 635/667 nm fluorescence, artefact control for SMM control protein annotation, profiling panel (AID 1117); conditions: alpha-BTX-A647 binding fluorescence, higher = more signal
Sequence (P60615 whole entry, looked up): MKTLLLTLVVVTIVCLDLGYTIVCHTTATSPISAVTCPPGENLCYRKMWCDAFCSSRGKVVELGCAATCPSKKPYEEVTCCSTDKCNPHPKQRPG

Question: How did the composite z-score turn out when `CCN(CC)c1ccc(N2CC=CC34O[C@@H]5C=CCOC(=O)[C@@H]5[C@H]3C(=O)N(CCO)[C@@H]4C2=O)cc1` (some centres undefined) was run?
Answer: -1.29

Question: `CCOC(=O)C1=CC[C@@H](c2ccccc2)N(S(=O)(=O)C[Si](C)(C)C)[C@H]1c1ccccc1` was tested. Which composite z-score did it give?
Answer: 1.02

Question: How did the composite z-score turn out when `CN(C)CCCC[C@@H]1NC(=O)[C@@H]2C[C@H](C(=O)NCc3ccc(F)cc3)[C@H](c3ccc(O)cc3)N2C1=O` was run?
Answer: -0.407

Question: Which composite z-score does the source give for `C=CCOC(=O)[C@H]1[C@@H]2C(=O)O[C@@H](c3ccccc3)[C@@H](c3ccccc3)N2[C@@H](c2ccc(OCCOC(=O)[C@@H]3C[C@@H]4C(=O)N[C@@H](CC(C)C)C(=O)N4[C@@H]3c3ccc(O)cc3)cc2)[C@]12C(=O)Nc1ccc(I)cc12` here?
Answer: 0.912

Question: With `COCCCNC(=O)[C@@H]1c2ccccc2C(=O)N(C2CCCCC2)[C@H]1c1ccc(CO)cc1` as the molecule, how does the composite z-score read?
Answer: -1.08

Question: Which composite z-score does the source give for `CN(C)CCCC[C@@H]1NC(=O)[C@H]2C[C@@H](C(=O)NCc3ccc(F)cc3)[C@@H](c3ccc(O)cc3)N2C1=O` here?
Answer: 2.5

Question: `COc1ccc(C#Cc2ccc3c(c2)[C@]2(C(=O)N3)[C@H](C(=O)Nc3nc4ccccc4s3)[C@H]3C(=O)O[C@H](c4ccccc4)[C@H](c4ccccc4)N3[C@@H]2c2ccc(OCCO)cc2)cc1` was tested. Which composite z-score did it give?
Answer: 1.75

Question: How did the composite z-score turn out when `C=CCC(OC(C)=O)[C@@H]1[C@@H](N(Cc2ccc(-c3cccc(C(F)(F)F)c3)o2)C(=O)c2cccc3ccccc23)c2cc(OCCCO)ccc2N1C(=O)c1ccc2ccccc2n1` (some centres undefined) was run?
Answer: -0.482

Question: Which composite z-score does the source give for `C[N+](C)(C)CCCC[C@@H]1NC(=O)[C@H]2C[C@@H](C(=O)NCCCCCNC(=O)CS)[C@@H](c3ccc(O)cc3)N2C1=O` here?
Answer: -0.256
